Measured values: PubChem BioAssay (Tox21)
Results filed as inconclusive are left out. Active and inactive are the calls of the source. Unless noted, the call rests on the fitted dose curve; in most records, active means well fitted curve in the direction sought with a large enough effect in the repeat runs; inconclusive means weak or mixed curves; inactive means no such curve, though single readings can be large; an effect the other way counts as inactive or inconclusive.

Experiments:
[1] = qHTS assay to identify small molecule antagonists of the thyroid receptor (TR) signaling pathway - cell viability counter screen (AID 743064); further: nearly all actives have a fitted effect of over 50% in size
Summary of the method: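 Counter screen for cytotoxicity: compound plus T3 (1 nM final) on GH3.TRE-Luc cells, 23.5 h at 37 °C, then fluorescence viability readout with CellTiter-Fluor.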

[2] = qHTS assay to identify small molecule antagonists of the thyroid receptor (TR) signaling pathway (AID 743065); further: series mostly up to about 70 µM; nearly all actives have a fitted effect of over 55% in size
Summary of the method: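 GH3.TRE-Luc rat pituitary cells (two TREs driving luciferase) were dosed with compound, then stimulated with 1 nM T3 (final) for 23.5 h at 37 C. ONE-Glo luminescence was the read-out, with CellTiter-Fluor fluorescence as the cytotoxicity counter-screen.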

[3] = system: thyroid hormone receptor (rat, GH3 cells); assay: qHTS assay to identify small molecule agonists of the thyroid receptor (TR) signaling pathway (AID 743066; calls by dose curve)
[4] = target: Estrogen receptor (Homo sapiens) (UniProt P03372); assay: qHTS assay to identify small molecule antagonists of the estrogen receptor alpha (ER-alpha) signaling pathway (AID 743069; active means well fitted curve in the direction sought with a large enough effect in the signal ratio in the repeat runs, not every such curve was filed as active; the % refers to the signal ratio)
Summary of the method: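 Beta-lactamase FRET fluorescence is read after 2 hr at room temperature with LiveBLAzer B/G substrate. Before that, ER-alpha-bla HEK293 cells sit 4 hr after plating, then receive compound plus 17beta-estradiol and incubate 18 hr at 37C.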

[5] = qHTS assay to identify small molecule antagonists of the estrogen receptor alpha (ER-alpha) signaling pathway - cell viability counter screen (AID 743074; calls by dose curve;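 further: HEK293 cells carrying ER-alpha-UAS-bla reporter stimulated with 17beta-estradiol; nearly all actives have a fitted effect of over 45% in size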)
[6] = target: Estrogen receptor (Homo sapiens) (UniProt P03372); assay: qHTS assay to identify small molecule agonists of the estrogen receptor alpha (ER-alpha) signaling pathway (AID 743075; calls by dose curve;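 further: HEK293 GripTite cells with ER-alpha and UAS-driven beta-lactamase reporter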)
[7] = target: Estrogen receptor (Homo sapiens) (UniProt P03372); assay: qHTS assay to identify small molecule agonists of the estrogen receptor alpha (ER-alpha) signaling pathway using the BG1 cell line (AID 743079); further: nearly all actives have a fitted effect of over 20% in size
[8] = qHTS assay to identify small molecule antagonists of the estrogen receptor alpha (ER-alpha) signaling pathway using the BG1 cell line (AID 743080; calls by dose curve;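 further: BG1 cells stimulated with 17beta-estradiol alongside compound; series mostly up to about 70 µM; nearly all actives have a fitted effect of over 25% in size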)
Summary of the method: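 Luminescence from a 4×ERE-luciferase reporter in BG1-Luc-4E2 cells served as read-out. Cells, pre-cultured 5 days in stripped-serum phenol-red-free medium, were exposed to compound with 17beta-estradiol co-stimulation for 21.5 h at 37 C.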

[9] = qHTS assay to identify small molecule antagonists of the estrogen receptor alpha (ER-alpha) signaling pathway using the BG1 cell line - cell viability counter screen (AID 743081);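 further: compound given together with 17beta-estradiol as the ER stimulus; series mostly up to about 70 µM; nearly all actives have a fitted effect of over 45% in size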
Aromatase (Homo sapiens) = Aromatase (Homo sapiens) (UniProt P11511); assay: qHTS assay to identify aromatase inhibitors (AID 743083); further: series mostly up to about 70 µM; nearly all actives have a fitted effect of over 55% in size
[10] = qHTS assay to identify aromatase inhibitors - cell viability counter screen (AID 743084);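 further: cells stimulated with testosterone during compound exposure; nearly all actives have a fitted effect of over 55% in size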
[11] = target: Aryl hydrocarbon receptor (Homo sapiens) (UniProt P35869); assay: qHTS assay to identify small molecule that activate the aryl hydrocarbon receptor (AhR) signaling pathway (AID 743085);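 further: HG2L7.5c1 human HepG2 liver cells with stably integrated DRE-driven firefly reporter; series mostly up to about 70 µM; nearly all actives have a fitted effect of over 15% in size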
Summary of the method: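 Measured in HG2L7.5c1 cells: CellTiter-Fluor signal (30 min incubation, 37C) for viability, then luciferase luminescence (30 min, room temperature). Compound contact time was 24 h at 37C, following a 5 h pre-incubation.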

[12] = qHTS assay to identify small molecule that activate the aryl hydrocarbon receptor (AhR) signaling pathway - cell viability counter screen (AID 743086);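 further: HepG2 liver cells carrying the AhR DRE luciferase reporter; series mostly up to about 70 µM; nearly all actives have a fitted effect of over 45% in size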
Summary of the method: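 HepG2-AhR-luc (HG2L7.5c1) cells, 4000/well, treated 24 h at 37 C with compound; viability measured as CellTiter-Fluor fluorescence after 30 min in the same wells as the luciferase read.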

[13] = target: Peroxisome proliferator-activated receptor gamma (Homo sapiens) (UniProt P37231); assay: qHTS assay to identify small molecule agonists of the peroxisome proliferator-activated receptor gamma (PPARg) signaling pathway (AID 743094; active means well fitted activation curve with a large enough effect in the signal ratio in the repeat runs, not every such curve was filed as active; the % refers to the signal ratio)
Summary of the method: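 HEK293H PPARg-bla cells, 5 h settle at 37C/5% CO2; compound (DMSO) 17 h, 37C; B/G FRET substrate 1 h RT; fluorescence intensity read-out. qHTS format.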

[14] = target: Peroxisome proliferator-activated receptor gamma (Homo sapiens) (UniProt P37231); assay: qHTS assay to identify small molecule antagonists of the peroxisome proliferator-activated receptor gamma (PPARg) signaling pathway (AID 743191; calls by dose curve; further: series mostly up to about 63 µM; nearly all actives have a fitted effect of over 30% in size)
Summary of the method: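 GeneBLAzer PPARg UAS-bla HEK293H cells, 5 h post-plating, exposed to compounds 17 h at 37C. LiveBLAzer B/G FRET substrate added for 1 h at room temperature; beta-lactamase reporter read by fluorescence intensity.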

[15] = qHTS assay to identify small molecule antagonists of the peroxisome proliferator-activated receptor gamma (PPARg) signaling pathway - cell viability counter screen (AID 743194); further: nearly all actives have a fitted effect of over 55% in size
Summary of the method: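 Cytotoxicity counter screen in PPARg-bla HEK293H cells, same wells as reporter assay. Compounds plus 50 nM rosiglitazone (final) for 17 h at 37 C, then viability read by CellTiter-Glo luminescence.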

[16] = qHTS assay for small molecule agonists of the antioxidant response element (ARE) signaling pathway (AID 743202; active means well fitted activation curve with a large enough effect in the signal ratio in the repeat runs, not every such curve was filed as active; the % refers to the signal ratio)
Summary of the method: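 HepG2 ARE-bla reporter line, 2,000 cells/well; 5 h preincubation 37 C/5% CO2; compound (DMSO) 16 h 37 C; B/G FRET substrate 2 h RT; fluorescence intensity.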

[17] = qHTS assay for small molecule agonists of the antioxidant response element (ARE) signaling pathway - cell viability counter screen (AID 743203; calls by dose curve; further: nearly all actives have a fitted effect of over 55% in size)
Summary of the method: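 Luminescence read-out (CellTiter-Glo, 30 min at room temperature) measured cell viability in the same wells as the ARE beta-lactamase reporter. HepG2 ARE-bla cells were treated with compounds for 16 hrs at 37C/5% CO2.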

[18] = qHTS assay for small molecule activators of the heat shock response signaling pathway - cell viability counter screen (AID 743209); further: nearly all actives have a fitted effect of over 50% in size
Summary of the method: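 HSE-bla HeLa; 1500 cells/well; overnight 37 C, 5% CO2; compound 5 h 37 C; LiveBLAzer B/G substrate 2.5 h RT; CellTiter-Glo 30 min RT; luminescence.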

[19] = qHTS assay for small molecule activators of the heat shock response signaling pathway (AID 743210; active means well fitted activation curve with a large enough effect in the signal ratio in the repeat runs, with a control signal flat, not every such curve was filed as active; the % refers to the signal ratio;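 further: HeLa cells with beta-lactamase reporter driven by heat shock elements; series mostly up to about 63 µM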)
Summary of the method: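 Beta-lactamase reporter read-out: FRET substrate fluorescence after 2.5 h at RT, following 5 h compound treatment at 37 C of HeLa cells carrying HSE-driven bla reporter; quantitative HTS format.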

Measured: Potency

Chain of Peroxisome proliferator-activated receptor gamma (Homo sapiens) (P37231 whole entry, looked up): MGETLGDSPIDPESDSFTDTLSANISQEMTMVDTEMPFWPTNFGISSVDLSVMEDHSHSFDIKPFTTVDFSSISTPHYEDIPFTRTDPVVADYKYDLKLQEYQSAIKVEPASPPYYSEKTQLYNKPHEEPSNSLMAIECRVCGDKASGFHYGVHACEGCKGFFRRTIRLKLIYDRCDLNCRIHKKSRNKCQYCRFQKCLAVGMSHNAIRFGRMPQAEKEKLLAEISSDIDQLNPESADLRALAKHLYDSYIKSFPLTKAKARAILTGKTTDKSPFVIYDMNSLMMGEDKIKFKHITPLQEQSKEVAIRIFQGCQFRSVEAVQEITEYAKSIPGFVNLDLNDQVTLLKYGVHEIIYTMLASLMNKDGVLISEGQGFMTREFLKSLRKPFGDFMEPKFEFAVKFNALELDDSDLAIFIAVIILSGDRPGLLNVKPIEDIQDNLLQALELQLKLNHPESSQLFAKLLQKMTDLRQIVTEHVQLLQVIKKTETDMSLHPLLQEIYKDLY
Chain of Aromatase (Homo sapiens) (P11511 whole entry, looked up): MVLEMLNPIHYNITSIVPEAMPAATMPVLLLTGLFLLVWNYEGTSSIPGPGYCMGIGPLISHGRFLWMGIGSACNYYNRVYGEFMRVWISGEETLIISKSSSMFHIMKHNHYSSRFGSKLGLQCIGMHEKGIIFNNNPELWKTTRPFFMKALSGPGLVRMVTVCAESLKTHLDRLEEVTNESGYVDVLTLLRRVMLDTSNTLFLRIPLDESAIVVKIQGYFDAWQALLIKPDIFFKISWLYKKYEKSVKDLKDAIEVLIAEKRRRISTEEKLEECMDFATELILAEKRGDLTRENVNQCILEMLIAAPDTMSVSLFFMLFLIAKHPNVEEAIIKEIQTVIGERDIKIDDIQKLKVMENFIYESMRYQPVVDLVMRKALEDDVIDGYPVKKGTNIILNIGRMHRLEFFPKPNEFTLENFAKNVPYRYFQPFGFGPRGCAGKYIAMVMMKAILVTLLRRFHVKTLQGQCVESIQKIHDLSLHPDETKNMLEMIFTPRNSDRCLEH
Chain of Aryl hydrocarbon receptor (Homo sapiens) (P35869 whole entry, looked up): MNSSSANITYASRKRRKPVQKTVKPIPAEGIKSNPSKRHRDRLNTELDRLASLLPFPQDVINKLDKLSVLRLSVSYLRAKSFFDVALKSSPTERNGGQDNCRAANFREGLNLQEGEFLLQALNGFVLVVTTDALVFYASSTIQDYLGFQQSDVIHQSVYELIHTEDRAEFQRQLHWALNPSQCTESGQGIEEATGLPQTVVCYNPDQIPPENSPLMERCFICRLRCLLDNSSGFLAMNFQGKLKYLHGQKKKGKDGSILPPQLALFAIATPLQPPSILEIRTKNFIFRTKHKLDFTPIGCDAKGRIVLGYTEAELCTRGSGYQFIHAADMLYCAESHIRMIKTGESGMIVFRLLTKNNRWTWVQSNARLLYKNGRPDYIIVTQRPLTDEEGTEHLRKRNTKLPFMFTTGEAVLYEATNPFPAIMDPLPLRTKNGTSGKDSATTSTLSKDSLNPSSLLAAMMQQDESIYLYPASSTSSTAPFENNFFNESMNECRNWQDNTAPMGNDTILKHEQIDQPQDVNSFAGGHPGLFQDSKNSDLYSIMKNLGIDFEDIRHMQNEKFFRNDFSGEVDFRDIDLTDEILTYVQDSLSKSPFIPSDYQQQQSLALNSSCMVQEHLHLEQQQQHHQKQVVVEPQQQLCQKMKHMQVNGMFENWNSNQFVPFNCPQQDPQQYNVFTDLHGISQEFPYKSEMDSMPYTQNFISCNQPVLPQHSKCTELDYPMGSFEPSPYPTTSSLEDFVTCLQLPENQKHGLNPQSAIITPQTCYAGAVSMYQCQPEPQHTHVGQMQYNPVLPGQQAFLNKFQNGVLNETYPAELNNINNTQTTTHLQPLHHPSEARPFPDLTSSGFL
Chain of Estrogen receptor (Homo sapiens) (P03372 whole entry, looked up): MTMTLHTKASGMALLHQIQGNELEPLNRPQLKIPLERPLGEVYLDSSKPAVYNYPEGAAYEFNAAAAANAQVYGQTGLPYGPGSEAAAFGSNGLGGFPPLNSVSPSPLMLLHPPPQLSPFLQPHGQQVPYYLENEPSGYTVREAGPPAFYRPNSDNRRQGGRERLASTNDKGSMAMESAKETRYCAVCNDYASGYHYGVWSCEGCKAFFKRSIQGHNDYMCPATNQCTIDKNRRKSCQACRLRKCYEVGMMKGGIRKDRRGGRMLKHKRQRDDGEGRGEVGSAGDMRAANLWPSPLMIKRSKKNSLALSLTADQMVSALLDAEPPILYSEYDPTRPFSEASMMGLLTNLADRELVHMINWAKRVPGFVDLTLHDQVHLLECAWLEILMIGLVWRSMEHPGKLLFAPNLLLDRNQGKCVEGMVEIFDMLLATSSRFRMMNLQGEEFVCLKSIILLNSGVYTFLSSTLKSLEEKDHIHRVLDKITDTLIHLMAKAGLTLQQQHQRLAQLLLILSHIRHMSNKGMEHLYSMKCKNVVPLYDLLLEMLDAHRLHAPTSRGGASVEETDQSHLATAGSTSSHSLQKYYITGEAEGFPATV

Nc1ccc(S(=O)(=O)Nc2ccnn2-c2ccccc2)cc1
inactive: [1] | [2] | [3] | [4] | [5] | [6] | [7] | [8] | [9] | Aromatase (Homo sapiens) | [10] | [11] | [12] | [13] | [14] | [15] | [16] | [17] | [18] | [19]

CC/C=C\CCOC(C)=O
inactive: [1] | [2] | [3] | [4] | [5] | [6] | [7] | [8] | [9] | Aromatase (Homo sapiens) | [10] | [11] | [12] | [13] | [14] | [15] | [16] | [17] | [18] | [19]

ClC(Cl)(Br)Br
inactive: [1] | [2] | [3] | [4] | [5] | [6] | [7] | [8] | [9] | Aromatase (Homo sapiens) | [10] | [11] | [12] | [13] | [16] | [17] | [18] | [19]

O=C1CCCN1C1CCCCC1
inactive: [1] | [2] | [3] | [4] | [5] | [6] | [7] | [8] | [9] | Aromatase (Homo sapiens) | [10] | [11] | [12] | [13] | [14] | [15] | [17] | [18] | [19]

CN1C(=O)N(C)C(O)C1O (stereo unspecified)
inactive: [1] | [2] | [3] | [4] | [5] | [6] | [7] | [8] | [9] | Aromatase (Homo sapiens) | [10] | [11] | [12] | [13] | [14] | [16] | [17] | [18]

NS(=O)(=O)c1ccc(C(=O)O)cc1
inactive: [1] | [2] | [3] | [4] | [5] | [6] | [7] | [8] | [9] | Aromatase (Homo sapiens) | [10] | [11] | [12] | [13] | [14] | [15] | [17] | [18]

CC(C(=O)O)c1ccc(CC2CCCC2=O)cc1 (stereo unspecified)
inactive: [1] | [2] | [3] | [4] | [5] | [6] | [7] | [8] | [9] | Aromatase (Homo sapiens) | [10] | [11] | [12] | [13] | [14] | [16] | [17] | [18]
